PubChem BioAssay
Activity calls are given as the source filed them. The rule behind the calls is not given here.

Target: Pantothenate synthetase (Mycobacterium tuberculosis (strain ATCC 25618 / H37Rv)) (UniProt P9WIL5)
Assay: Recombinant Mtb pantothenate synthetase (PanC) inhibitors, coupled enzyme, confirmatory (AID 375);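 note: 0% = full reaction with vehicle and 100% = no enzyme background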
Conditions: coupled enzyme assay; at 10 µM, hits give high values

Pantothenate synthetase (Mycobacterium tuberculosis (strain ATCC 25618 / H37Rv)), sequence (P9WIL5 whole entry, looked up): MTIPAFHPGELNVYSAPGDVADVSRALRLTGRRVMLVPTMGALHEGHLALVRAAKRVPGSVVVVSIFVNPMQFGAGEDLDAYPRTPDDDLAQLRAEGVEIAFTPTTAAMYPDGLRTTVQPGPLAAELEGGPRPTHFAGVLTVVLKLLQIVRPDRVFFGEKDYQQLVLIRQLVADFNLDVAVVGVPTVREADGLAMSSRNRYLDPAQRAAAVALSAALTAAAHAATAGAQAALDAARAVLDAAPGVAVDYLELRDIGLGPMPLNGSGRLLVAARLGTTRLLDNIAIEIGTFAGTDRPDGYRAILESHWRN

SMILES	inhibition
CCN(CC)c1ccc(CNc2ccc(Br)cn2)cc1	0% (inactive)
O=C(c1ccccc1-c1ccccc1)N1CCN(c2ccccn2)CC1	0% (inactive)
Cc1onc(-c2ccccc2)c1C(=O)NCc1cccnc1	10% (inactive)
COc1ccc(C(C(C(=O)c2ccco2)N2CCOCC2)N2CCOCC2)cc1 (stereo not given)	11% (inactive)
Cc1ccc(C)c(NC(=O)CC(NCCCN2CCOCC2)C(=O)O)c1 (stereo not given)	7% (inactive)
O=C(NCC(=O)N(Cc1cccs1)C(C(=O)NC1CCCC1)c1ccncc1)c1ccco1 (stereo not given)	4% (inactive)
CCN1CCN(C(=O)Cn2ncc3ccsc3c2=O)CC1	0% (inactive)
Cc1ccc(C)c(S(=O)(=O)n2cnc3ccccc32)c1	0% (inactive)
C=CCNC(=O)c1cc(-c2ccccc2O)on1	0% (inactive)
Cn1cnc2cc(NC(=O)c3ccc(Cl)cc3)ccc21	0% (inactive)
CN(Cc1nc(-c2ccncc2)no1)S(=O)(=O)c1ccccc1	6% (inactive)
COc1ccc(CCNC(=O)c2cc3sc(Cl)cc3n2C)cc1OC	0% (inactive)
CC(=O)N1CCc2cc(S(=O)(=O)CCC(=O)N3CCN(c4ccccn4)CC3)ccc21	11% (inactive)
Cc1nn(-c2ccccc2)c(C)c1/C=N/O	0% (inactive)
Cc1ccc(-c2nc3cc(NC(=O)C(C)C)ccc3o2)cc1C	0% (inactive)
C=CCn1c(SCC(=O)Nc2ccc3c(c2)OCO3)nc2ccccc2c1=O	2% (inactive)
COc1ccc(N2CCN(C(c3ccccc3)c3sc4nc(C)nn4c3O)CC2)cc1 (stereo not given)	0% (inactive)
Cc1csc(NC(=O)CCCSc2nc3ccccc3s2)n1	0% (inactive)
O=C(CN1CCCCCC1)OCCN=C1NS(=O)(=O)c2ccccc21	0% (inactive)
Cc1cc(NC(=O)C2=C(O)c3ccccc3S(=O)(=O)N2C)no1	0% (inactive)

SMILES	inhibition
c1ccc(-c2cn3c4c(sc3n2)CCCC4)cc1	3% (inactive)
CCOc1cccc(C(=O)Nc2cccc(-c3nc4ncccc4o3)c2C)c1	10% (inactive)
Cc1ccc(N2CCN(CCc3nc4cc(NS(C)(=O)=O)ccc4n3C)CC2)cc1	0% (inactive)
Cc1c(C(=O)OC2CCCCC2)[nH]c2c1C(=O)CC(C)(C)C2	0% (inactive)
O=C(CN1CCSCC1)N1CCc2[nH]c3ccc(Br)cc3c2C1	0% (inactive)
CC1(C)CC(=O)c2cc(OCC(=O)NCCCN3CCN(c4ccccc4F)CC3)ccc2O1	0% (inactive)
Cc1ccc(S(=O)(=O)NCCCCC(NC(=O)OC(C)(C)C)C(=O)O)cc1 (stereo not given) (tested in a mixture with another compound)	0% (inactive)
CCCNS(=O)(=O)c1ccc(C(=O)NCC2CCCO2)cc1 (stereo not given)	0% (inactive)
Cc1cccc(NC(=O)CSc2nnc(-c3ccccc3C)o2)c1	0% (inactive)
Cn1cnnc1SCC(=O)NCc1cccc(C(F)(F)F)c1	0% (inactive)
O=C(CCn1c(=O)oc2ccccc21)N1CCCCCC1	0% (inactive)
COc1ccc(CN(C(=O)CSc2nnc(-c3ccccc3F)o2)c2ccc(F)cc2)cc1	0% (inactive)
O=C(Nc1ccc2c(c1)OCCO2)c1ccco1	5% (inactive)
CCNC(=O)CC1C(=O)N(c2ccc(F)cc2)C(=O)N1CCC(C)C (stereo not given)	0% (inactive)
Cc1[nH]c(=O)[nH]c(=O)c1S(=O)(=O)N1CCN(c2cccc(Cl)c2)CC1	1% (inactive)
CCCN1CCN(CCCNC(=O)C2CCCN(c3nc4ccc(OCC)cc4s3)C2)CC1 (stereo not given)	1% (inactive)
COc1ccc(/C=C(/C#N)c2cccnc2)cc1OC	8% (inactive)
COc1cc2[nH]c(=O)n(CCCCCC(=O)N3CCN(c4ccccn4)CC3)c(=O)c2cc1OC	2% (inactive)
Cc1ccc(C)c(NC(=O)c2ccc3c(c2)N(Cc2ccc(F)cc2)C(=O)CS3=O)c1 (stereo not given)	0% (inactive)
CC(C)OC(=O)CSc1nnc(-c2ccc(O)cc2)n1Cc1ccccc1	0% (inactive)
